In the library only some 2.6% were active in any assay of this set; here they are far more common.
PHOSPHO1 inh: blocks human PHOSPHO1 phosphatase activity. 1.1% of 290,000 active. Q8TCT1. inhibition, % at 13.3 µM. recombinant PHOSPHO1, absorbance phosphatase assay; in the data active = inhibition above about 60%
A3A deaminase: inhibitors of human APOBEC3A DNA deaminase | recombinant A3A, FAM/TAMRA ssDNA deamination fluorescence | inhibition, % at 20 µM | 0.41% of 330,000 active;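 active = at least 40% inhibition at 20 µM here, with at most 30% in a related deaminase screen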;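 note: plate controls were A3A with DMSO for no effect and wells lacking A3A enzyme for full effect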
Target sequence (P31941 whole entry, looked up): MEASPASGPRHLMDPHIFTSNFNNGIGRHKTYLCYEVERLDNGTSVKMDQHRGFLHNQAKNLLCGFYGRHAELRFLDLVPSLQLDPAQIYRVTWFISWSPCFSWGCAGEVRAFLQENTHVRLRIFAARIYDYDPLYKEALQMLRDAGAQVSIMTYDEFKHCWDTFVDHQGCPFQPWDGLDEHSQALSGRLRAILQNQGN
eIF4H inh: inhibitors of RNA binding by human eIF4H; 0.94% of 290,000 active; inhibition, % at 35 µM; eIF4H fluorescence polarization binding assay; Q15056;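 note: calls also rest on retests at 20 µM and on dose response follow-up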
PABP polyA inh: blocks human PABP binding to poly(A) RNA; 1% of 290,000 active; fluorescence polarization; P11940; calls only at 35 µM;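 note: calls also rest on retests at 20 µM and on dose response follow-up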
APOBEC3G inh: inhibitors of human APOBEC3G DNA deaminase. Q9HC16. recombinant A3G, ssDNA deamination FAM/TAMRA fluorescence. inhibition, % at 20 µM. 0.28% of 330,000 active;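 active = inhibition of at least 40% at 20 µM, with no more than 30% in the related APOBEC3A deaminase screen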;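 note: plate controls were DMSO wells with A3G for no effect and wells lacking A3G enzyme for full effect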
PABP1 MLLE inh: inhibitors of microRNA-mediated deadenylation, human PABP1 MLLE binding. P11940. GST-MLLE / FITC-PAM2 fluorescence polarization. inhibition, % at 20 µM. 0.36% of 360,000 active. AID 588489; in the data active = inhibition above about 35%, passing the limit was not always enough;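 note: plate controls were DMSO wells with GST-MLLE for no effect and wells lacking GST-MLLE protein for full effect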
The depositor's hits bear a star; i = inactive; ? = inconclusive; . = not tested or not shown; + = active, no number; ! = not active in a repeat. Unless noted, the rule behind the calls is not given here.

SMILES	PHOSPHO1 inh	A3A deaminase	eIF4H inh	PABP polyA inh	APOBEC3G inh	PABP1 MLLE inh
CCC(C)N(C(=O)COC(=O)CNC(=O)c1ccccc1F)C1CCS(=O)(=O)C1 (stereo not given)	16	0	-6	i	-11	-5
CN(C)c1cccc2c(S(=O)(=O)NC(=O)[C@H]3O[C@@H](n4cnc5c(N)ncnc54)[C@H](O)[C@@H]3O)cccc12	.	.	.	.	.	4
CC1OC(OC2C(OC3C(O[C@H]4CC[C@]5(C)C6C=C[C@]78OC[C@@]9(CC[C@@H](C)[C@H](C)C97)[C@H](O)C[C@@]8(C)[C@]6(C)CC[C@H]5C4(C)C)OC(C)C(O)C3O)OC(CO)C(O)C2O)C(O)C(O)C1O (stereo not given in full)	18	.	0	i	.	.
COc1cc(OC)c(OC)cc1CNC(=O)CCN1C(=O)c2cccc([N+](=O)[O-])c2C1=O	28	-2	-2	i	-14	7
CCCc1cc2nnc(SCC(=O)N(C)C3CCCCC3)n2c(N)n1	15	4	-6	i	-5	-19
CC(C)N(Cc1ccccc1)C(=S)NC(=O)C1(C)CC1(Cl)Cl (stereo not given)	13	-1	3	i	-4	19
O=C(O)c1cccc(-n2cccc2/C=C2/NC(=O)N(c3cccc(Cl)c3)C2=O)c1	-112	93	97*	+	42	-67
Cc1ccc2[nH]c3c(c2c1)CN(C(=O)CN1CCCc2ccccc21)CC3	70*	2	57	i	-12	-30
OCCn1nc2c3ccccc3nc-2n(-c2ccccc2)c1=S	76*	-3	-5	i	-5	9
Nc1nc(-c2ccccc2)c(-c2ccccc2)n1N	35	-6	54	+	-11	3
COc1cccc(NC(=S)N(CCCN2CCN(C)CC2)Cc2ccco2)c1	9	-5	-4	i	-9	-23
CCc1nc2ccc(C(=O)Nc3cccc(OCC(=O)N(C)C)c3)cn2c1N(CCC(C)C)CCN(C)C	.	.	.	.	.	2
CCOC(=O)C(=CNc1ccc(Cl)cn1)C(=O)OCC	16	-1	0	i	-3	12
CC(=O)N1CC(C)Oc2ccc(S(=O)(=O)NC(CC(=O)O)c3ccccc3C)cc21 (stereo not given)	65*	-1	-10	i	-2	17
O=C(NCCN1CCOCC1)c1ccc(NS(=O)(=O)c2cccc([N+](=O)[O-])c2)cc1	.	-1	.	.	2	5
Nc1ncnc2c1ncn2[C@@H]1O[C@H](C(=O)N[C@@H](CO)Cc2ccccc2)[C@@H](O)[C@H]1O	.	.	.	.	.	2
CC(=O)c1c(-c2ccc(C)cc2)nc2c3ccccc3ccn12	64*	4	-10	i	-6	-7
COc1cccc(NC(=O)CN(C)C(=O)C(Sc2ccccc2)c2ccccc2)c1 (stereo not given)	.	-1	.	.	1	7
CC(=O)Nc1ccc(S(=O)(=O)N(CC(=O)NCC2CCCO2)Cc2ccccc2Cl)cc1 (stereo not given)	.	.	.	.	.	4
COc1ccc(OCC(=O)Nc2cc3c(cc2C(=O)O)OCCCO3)cc1	26	1	0	i	-4	19
CCOC1=CC2=C(C(=O)C(Cl)=CC2=O)[C@@H]2CN(S(=O)(=O)c3ccc(C)cc3)[C@@H](c3ccccc3)[C@H]12	.	.	.	.	.	46*
COC(=O)c1ccccc1S(=O)(=O)N1CCC(C(=O)N2CCC2)CC1	.	-1	.	.	-2	9
Cc1oc2ccc(Br)cc2c(=O)c1-c1nn[nH]n1	30	-1	-5	i	-6	-13
CCOc1cc(Br)ccc1S(=O)(=O)N1CCC(C(N)=O)CC1	1	3	+	+	3	10
COC(=O)c1cc(NC(=O)COC(=O)C2CCC2)cc(C(=O)OC)c1	.	0	.	.	-9	-22
SMILES	PHOSPHO1 inh	A3A deaminase	eIF4H inh	PABP polyA inh	APOBEC3G inh	PABP1 MLLE inh
O=C(CSc1ccc(-c2ccco2)nn1)N1CCCC1	3	5	22	i	-1	27
COc1ccc(N2CCN(C(=S)Nc3ccccc3OC)CC2)cc1	14	-7	-7	i	-9	-78
Cc1cc(-c2n[nH]c(=S)n2-c2ccccc2C)cs1	-26	-4	+	i	23	-6
Cc1cc2cc(C(c3nnnn3Cc3ccco3)N3CCc4ccccc43)c(=O)[nH]c2cc1C (stereo not given)	43	9	26*	+	9	-4
O=C(CSc1ncn(-c2ccccc2)n1)Nc1ccc2c(c1)OCCO2	62*	-6	1	i	-6	37*
CCc1nnc(NCC(=O)N2CCc3ccccc32)s1	69*	-1	-5	i	-2	-23
Cn1c(SCc2ccc([N+](=O)[O-])cc2)nc2c(c1=O)SCC2	20	1	+	+	-6	18
CCC(=O)N1CCN(c2ccc(NC(=O)c3ccc4ccccc4c3)cc2)CC1	-56	-9	13	i	-5	-6
O=C1C[C@@H]2c3c(cccc3CN1Cc1ccccc1Br)C[C@@H](O)[C@H]2O	.	.	.	.	.	2
NC(=S)N/N=C/c1ccc(-c2cc(Cl)ccc2Cl)o1	93*	-4	0	i	-2	12
Cc1cccn2c(=O)c3cc(C(N)=S)c(=N)n(CCCOC(C)C)c3nc12	29	3	47	i	5	-33
CCCCOC(=O)c1cc(=O)[nH]c(=O)[nH]1	-9	-1	-4	+	-11	-5
Cc1cc(C(=O)COC(=O)c2ccc3c(c2)NC(=O)CS3)c(C)n1CC1CCCO1 (stereo not given)	-7	-3	21	i	-8	19
CCN(CC)CCCC(C)NC(=O)c1ccc(C(F)(F)F)cc1 (stereo not given)	36	-2	+	+	-7	-4
Nc1nc(=O)n(C2CC(O)C(CO)O2)cc1F (stereo not given)	.	.	.	.	.	2
Cn1cc(-c2ccc(C(=O)Nc3cccc(Oc4ccccc4)c3)c3occc23)cn1	.	.	.	.	.	-2
N#C/C(=C/c1ccc(F)cc1)c1nnc(NC(=O)c2ccccc2)s1	10	7	88*	+	3	-19
COc1ccc(Cc2nc3ccc(C(=O)N4C[C@@H](C)O[C@@H](C)C4)cc3o2)cc1OC	64*	-3	.	.	-7	12
c1cnc(N2CCN(Cc3ccc4c(c3)OCO4)CC2)nc1	20	-4	51*!	+!	-7	2
CCOCCCn1c(=N)c(C(N)=S)cc2c(=O)n3cccc(C)c3nc21	21	7	87*	+	8	15
COc1ccc(CCc2nnc(NS(C)(=O)=O)s2)cc1	14	1	-3	i	-6	3
O=C(NNC(=O)c1ccco1)c1cccc(Br)c1	15	-1	8	i	-9	-5
CN1CC=C2C(C#N)=C(N)C(C#N)(C#N)C(c3ccsc3)C2C1 (stereo not given)	4	-7	?	?	-8	122
C=CCn1c(-c2cccc3ccccc23)n[nH]c1=S	95*	-5	-14	i	27	-5
Cc1ccc(CNC(=O)CN(c2ccc(C)cc2)S(=O)(=O)c2c(C)nn(C)c2C)cc1	15	-2	-1	i	-3	10
Cc1cc(C)c2c(=O)[nH]c(=O)n(Cc3ccccc3)c2n1	5	-12	103*	+	-4	-74

Compound activity (PubChem)
